# Test results as given in article PMC7862700, “An all-to-all approach to the identification of sequence-specific readers for epigenetic DNA modifications on cytosine”.
# Experiments:
# Assay in all cases: DAPPL (digital affinity profiling via proximity ligation, sequencing); 10 mM Tris-HCl pH 7.5, 50 mM NaCl, 1 mM DTT, 4% glycerol, room temperature, 30 min; GST-TFs on glutathione beads, 16-mer random dsDNA library, 0.1% formaldehyde crosslink after washing; high values mean tight binding
# FLI1 = molecular target: T1, FLI1 (Homo sapiens, UniProt Q01543 1-452); conditions: protein: recombinant; tags: N-terminal GST; dsDNA, one strand shown
# T1 sequence: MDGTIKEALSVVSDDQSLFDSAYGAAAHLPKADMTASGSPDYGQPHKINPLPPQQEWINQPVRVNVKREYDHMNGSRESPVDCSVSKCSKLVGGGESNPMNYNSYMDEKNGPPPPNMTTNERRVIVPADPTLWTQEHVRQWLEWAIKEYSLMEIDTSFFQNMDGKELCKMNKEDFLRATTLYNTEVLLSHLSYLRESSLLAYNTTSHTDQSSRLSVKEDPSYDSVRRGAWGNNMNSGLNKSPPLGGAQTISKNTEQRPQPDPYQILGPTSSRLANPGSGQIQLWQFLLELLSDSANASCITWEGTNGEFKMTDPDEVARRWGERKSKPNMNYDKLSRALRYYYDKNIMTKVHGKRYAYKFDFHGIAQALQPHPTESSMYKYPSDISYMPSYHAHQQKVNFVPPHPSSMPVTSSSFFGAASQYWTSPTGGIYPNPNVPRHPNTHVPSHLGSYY
# Method in brief: (§1)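 Human transcription factors fused to GST were expressed in yeast, captured on glutathione beads, given DNA barcodes and pooled with a GST-only negative control. Pools were incubated with 200 nmole of a 16-mer random double-stranded DNA library in Tris/NaCl/DTT/glycerol buffer at room temperature for 30 min. They were then washed, crosslinked with 0.1% formaldehyde, proximity-ligated (BsaI/T4 ligase, 1 h, 37 °C), PCR-amplified and sequenced on an Illumina NextSeq500. Binding signal is each 6-mer's read frequency for a factor divided by its frequency for the GST control.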
# ELK1 = molecular target: T2, ELK1 (Homo sapiens, UniProt P19419 1-428); conditions: protein: recombinant; tags: N-terminal GST; dsDNA, one strand shown
# T2 sequence: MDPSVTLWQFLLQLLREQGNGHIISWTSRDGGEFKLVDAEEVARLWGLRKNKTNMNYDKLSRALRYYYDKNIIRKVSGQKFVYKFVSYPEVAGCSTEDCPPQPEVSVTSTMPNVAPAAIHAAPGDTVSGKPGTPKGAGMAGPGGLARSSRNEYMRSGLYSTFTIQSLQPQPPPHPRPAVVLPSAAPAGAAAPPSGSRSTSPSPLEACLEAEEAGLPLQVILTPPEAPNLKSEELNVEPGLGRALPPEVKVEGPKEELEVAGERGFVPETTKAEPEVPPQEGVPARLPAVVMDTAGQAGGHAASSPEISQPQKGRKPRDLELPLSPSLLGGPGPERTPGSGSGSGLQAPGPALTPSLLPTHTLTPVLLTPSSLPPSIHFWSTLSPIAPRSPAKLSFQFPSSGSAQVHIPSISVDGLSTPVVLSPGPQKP
# Method in brief: as §1
# GABPA = molecular target: T3, GABPA (Homo sapiens, UniProt Q06546 1-454); conditions: protein: recombinant; tags: N-terminal GST; dsDNA, one strand shown
# T3 sequence: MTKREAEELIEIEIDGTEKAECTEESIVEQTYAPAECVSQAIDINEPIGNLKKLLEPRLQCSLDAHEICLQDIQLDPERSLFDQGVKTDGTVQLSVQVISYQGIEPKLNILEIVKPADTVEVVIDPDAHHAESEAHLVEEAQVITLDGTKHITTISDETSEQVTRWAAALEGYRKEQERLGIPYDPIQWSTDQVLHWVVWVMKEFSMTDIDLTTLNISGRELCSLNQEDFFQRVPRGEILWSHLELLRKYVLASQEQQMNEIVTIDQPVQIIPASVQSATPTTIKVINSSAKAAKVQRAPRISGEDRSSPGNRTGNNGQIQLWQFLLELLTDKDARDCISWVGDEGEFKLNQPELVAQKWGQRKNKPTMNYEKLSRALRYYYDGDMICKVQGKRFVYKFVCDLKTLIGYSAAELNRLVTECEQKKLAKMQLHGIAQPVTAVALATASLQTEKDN
# Method in brief: as §1
# ERG = molecular target: T4, ERG (Homo sapiens, UniProt P11308 1-479); conditions: protein: recombinant; tags: N-terminal GST; dsDNA, one strand shown
# T4 sequence: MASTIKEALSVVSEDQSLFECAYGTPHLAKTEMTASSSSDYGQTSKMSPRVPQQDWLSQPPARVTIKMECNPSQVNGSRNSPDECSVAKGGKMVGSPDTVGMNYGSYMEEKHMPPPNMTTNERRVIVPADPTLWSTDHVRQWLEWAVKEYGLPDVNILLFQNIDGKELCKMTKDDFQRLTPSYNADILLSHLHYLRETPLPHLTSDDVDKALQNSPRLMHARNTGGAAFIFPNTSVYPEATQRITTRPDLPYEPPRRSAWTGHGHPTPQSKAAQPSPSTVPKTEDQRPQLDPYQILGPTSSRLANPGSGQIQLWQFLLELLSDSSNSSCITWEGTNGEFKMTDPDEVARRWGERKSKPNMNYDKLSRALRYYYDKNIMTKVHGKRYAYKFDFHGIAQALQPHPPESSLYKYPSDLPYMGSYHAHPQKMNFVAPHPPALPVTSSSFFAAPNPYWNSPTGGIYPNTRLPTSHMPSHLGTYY
# Method in brief: as §1
# ELF1 = ELF1 (Homo sapiens, UniProt P32519 1-619); conditions: protein: recombinant; tags: N-terminal GST; dsDNA, one strand shown
# Chain of ELF1 (P32519 whole entry): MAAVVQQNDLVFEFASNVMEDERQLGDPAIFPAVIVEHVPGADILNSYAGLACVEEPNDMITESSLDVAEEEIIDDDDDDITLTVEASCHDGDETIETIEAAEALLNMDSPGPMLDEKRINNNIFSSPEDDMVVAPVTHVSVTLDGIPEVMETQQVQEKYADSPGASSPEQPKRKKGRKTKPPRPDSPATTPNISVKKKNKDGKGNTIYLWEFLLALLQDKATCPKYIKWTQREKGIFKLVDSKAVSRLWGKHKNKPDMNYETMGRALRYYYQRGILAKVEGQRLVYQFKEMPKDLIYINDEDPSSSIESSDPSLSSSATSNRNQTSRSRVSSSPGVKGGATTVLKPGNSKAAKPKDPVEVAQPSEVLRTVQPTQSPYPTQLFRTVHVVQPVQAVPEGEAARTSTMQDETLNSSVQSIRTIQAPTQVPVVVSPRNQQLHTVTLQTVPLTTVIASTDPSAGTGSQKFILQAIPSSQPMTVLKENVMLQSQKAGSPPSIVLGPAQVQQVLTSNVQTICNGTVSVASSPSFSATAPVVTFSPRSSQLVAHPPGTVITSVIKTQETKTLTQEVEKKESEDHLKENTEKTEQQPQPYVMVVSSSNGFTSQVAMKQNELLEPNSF
# Method in brief: as §1
# EHF = molecular target: T5, EHF (Homo sapiens, UniProt Q9NZC4 1-300); conditions: protein: recombinant; tags: N-terminal GST; dsDNA, one strand shown
# T5 sequence: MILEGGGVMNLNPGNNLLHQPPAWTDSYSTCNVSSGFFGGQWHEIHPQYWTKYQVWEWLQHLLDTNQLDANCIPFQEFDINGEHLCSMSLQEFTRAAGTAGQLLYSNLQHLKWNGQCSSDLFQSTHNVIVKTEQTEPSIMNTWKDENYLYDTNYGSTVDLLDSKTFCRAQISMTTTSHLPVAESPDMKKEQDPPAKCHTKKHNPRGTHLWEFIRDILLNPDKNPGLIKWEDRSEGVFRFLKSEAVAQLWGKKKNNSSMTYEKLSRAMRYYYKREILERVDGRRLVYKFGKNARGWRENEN
# Method in brief: as §1
# SPI1 = SPI1 (Homo sapiens, UniProt P17947 1-270); conditions: protein: recombinant; tags: N-terminal GST; dsDNA, one strand shown
# Method in brief: as §1
# SPIB = SPIB (Homo sapiens, UniProt Q01892 1-262); conditions: protein: recombinant; tags: N-terminal GST; dsDNA, one strand shown
# Chain of SPIB (Q01892 whole entry): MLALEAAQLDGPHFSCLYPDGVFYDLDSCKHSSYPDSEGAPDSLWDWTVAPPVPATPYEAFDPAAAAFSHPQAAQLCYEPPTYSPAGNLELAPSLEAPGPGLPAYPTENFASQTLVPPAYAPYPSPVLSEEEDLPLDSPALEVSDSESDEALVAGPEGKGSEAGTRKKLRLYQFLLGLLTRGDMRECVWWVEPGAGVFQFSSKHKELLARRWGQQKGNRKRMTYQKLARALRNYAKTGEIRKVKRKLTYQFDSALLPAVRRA
# Method in brief: as §1
# ELK3 = molecular target: T6, ELK3 (Homo sapiens, UniProt P41970 1-407); conditions: protein: recombinant; tags: N-terminal GST; dsDNA, one strand shown
# T6 sequence: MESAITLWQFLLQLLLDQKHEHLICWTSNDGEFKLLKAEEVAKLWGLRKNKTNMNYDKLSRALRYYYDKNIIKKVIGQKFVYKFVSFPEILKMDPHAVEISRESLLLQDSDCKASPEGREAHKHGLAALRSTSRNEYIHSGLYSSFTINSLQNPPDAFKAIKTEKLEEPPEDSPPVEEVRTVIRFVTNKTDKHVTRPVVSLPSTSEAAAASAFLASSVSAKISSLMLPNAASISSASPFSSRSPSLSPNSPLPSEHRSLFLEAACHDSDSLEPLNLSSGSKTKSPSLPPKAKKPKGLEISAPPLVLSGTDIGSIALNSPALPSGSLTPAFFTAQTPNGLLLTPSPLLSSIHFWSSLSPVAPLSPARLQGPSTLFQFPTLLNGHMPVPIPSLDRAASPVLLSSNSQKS
# Method in brief: as §1
# FEV = molecular target: T7, FEV (Homo sapiens, UniProt Q99581 1-238); conditions: protein: recombinant; tags: N-terminal GST; dsDNA, one strand shown
# T7 sequence: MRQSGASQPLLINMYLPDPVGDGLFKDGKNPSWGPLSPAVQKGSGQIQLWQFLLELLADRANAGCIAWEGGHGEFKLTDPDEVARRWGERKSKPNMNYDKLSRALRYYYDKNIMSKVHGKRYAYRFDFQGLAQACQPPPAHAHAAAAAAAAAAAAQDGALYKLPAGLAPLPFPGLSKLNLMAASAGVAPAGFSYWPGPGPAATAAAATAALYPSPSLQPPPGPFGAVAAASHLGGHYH
# Method in brief: as §1
# ETV5 = ETV5 (Homo sapiens, UniProt P41161 1-510); conditions: protein: recombinant; tags: N-terminal GST; dsDNA, one strand shown
# Chain of ETV5 (P41161 whole entry): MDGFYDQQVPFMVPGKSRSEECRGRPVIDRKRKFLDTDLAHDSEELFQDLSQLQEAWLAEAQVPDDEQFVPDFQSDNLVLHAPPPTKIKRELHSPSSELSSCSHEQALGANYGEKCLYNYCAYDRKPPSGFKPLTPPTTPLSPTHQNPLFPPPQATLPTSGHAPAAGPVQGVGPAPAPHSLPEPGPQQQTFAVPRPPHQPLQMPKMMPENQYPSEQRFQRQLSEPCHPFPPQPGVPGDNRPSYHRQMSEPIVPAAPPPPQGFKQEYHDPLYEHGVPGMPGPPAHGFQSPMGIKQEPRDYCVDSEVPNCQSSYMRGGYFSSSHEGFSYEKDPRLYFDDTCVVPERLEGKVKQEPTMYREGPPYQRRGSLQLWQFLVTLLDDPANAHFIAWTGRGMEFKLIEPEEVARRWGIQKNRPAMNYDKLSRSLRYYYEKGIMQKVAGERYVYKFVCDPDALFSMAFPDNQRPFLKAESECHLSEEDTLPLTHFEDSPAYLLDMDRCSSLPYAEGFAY
# Method in brief: as §1
# HSF1 = HSF1 (Homo sapiens, UniProt Q00613 1-529); conditions: protein: recombinant; tags: N-terminal GST; chain copies: 3; dsDNA, one strand shown
# Chain of HSF1 (Q00613 whole entry): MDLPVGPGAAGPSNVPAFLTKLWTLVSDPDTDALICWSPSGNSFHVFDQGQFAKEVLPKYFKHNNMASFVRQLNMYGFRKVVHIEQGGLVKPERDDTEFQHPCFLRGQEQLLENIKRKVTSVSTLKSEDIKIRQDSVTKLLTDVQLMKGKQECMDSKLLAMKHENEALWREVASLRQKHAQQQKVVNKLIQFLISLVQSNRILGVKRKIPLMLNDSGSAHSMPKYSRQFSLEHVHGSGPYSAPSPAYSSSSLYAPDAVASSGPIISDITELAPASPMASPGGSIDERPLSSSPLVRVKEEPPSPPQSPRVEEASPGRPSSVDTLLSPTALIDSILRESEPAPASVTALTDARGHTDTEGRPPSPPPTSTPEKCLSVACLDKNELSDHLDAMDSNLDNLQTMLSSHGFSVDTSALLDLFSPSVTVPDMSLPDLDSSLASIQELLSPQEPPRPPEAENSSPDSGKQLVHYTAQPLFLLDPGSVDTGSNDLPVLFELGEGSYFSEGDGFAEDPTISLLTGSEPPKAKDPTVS
# Method in brief: as §1
# SPIC = molecular target: T8, SPIC (Homo sapiens, UniProt Q8N5J4 1-248); conditions: protein: recombinant; tags: N-terminal GST; dsDNA, one strand shown
# T8 sequence: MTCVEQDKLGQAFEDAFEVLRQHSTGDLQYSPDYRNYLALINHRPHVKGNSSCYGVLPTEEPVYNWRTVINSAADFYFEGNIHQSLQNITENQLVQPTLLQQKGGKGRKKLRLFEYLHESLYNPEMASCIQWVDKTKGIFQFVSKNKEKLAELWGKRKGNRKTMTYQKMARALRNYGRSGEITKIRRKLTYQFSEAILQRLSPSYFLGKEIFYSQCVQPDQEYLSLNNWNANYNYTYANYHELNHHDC
# Method in brief: as §1
# ELF4 = ELF4 (Homo sapiens, UniProt Q99607 1-663); conditions: protein: recombinant; tags: N-terminal GST; dsDNA, one strand shown
# Chain of ELF4 (Q99607 whole entry): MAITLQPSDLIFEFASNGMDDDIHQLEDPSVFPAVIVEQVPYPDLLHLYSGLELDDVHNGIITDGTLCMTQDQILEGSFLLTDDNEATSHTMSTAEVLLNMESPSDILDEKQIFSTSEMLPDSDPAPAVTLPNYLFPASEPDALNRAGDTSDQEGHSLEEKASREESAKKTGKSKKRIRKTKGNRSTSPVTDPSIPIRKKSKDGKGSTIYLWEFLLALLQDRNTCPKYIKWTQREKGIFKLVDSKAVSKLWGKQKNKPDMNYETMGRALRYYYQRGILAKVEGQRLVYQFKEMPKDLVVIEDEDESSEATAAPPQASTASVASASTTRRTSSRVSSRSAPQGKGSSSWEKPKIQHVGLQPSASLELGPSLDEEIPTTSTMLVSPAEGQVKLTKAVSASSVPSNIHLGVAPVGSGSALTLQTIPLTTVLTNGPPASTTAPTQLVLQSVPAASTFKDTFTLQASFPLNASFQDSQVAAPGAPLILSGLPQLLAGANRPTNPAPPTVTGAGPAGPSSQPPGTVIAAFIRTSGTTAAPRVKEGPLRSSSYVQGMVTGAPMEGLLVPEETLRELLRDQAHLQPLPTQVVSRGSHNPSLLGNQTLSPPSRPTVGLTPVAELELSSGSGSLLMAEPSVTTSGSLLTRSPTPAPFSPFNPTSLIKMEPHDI
# Method in brief: as §1
# ELK4 = molecular target: T9, ELK4 (Homo sapiens, UniProt P28324-2 1-405); conditions: protein: recombinant; tags: N-terminal GST; dsDNA, one strand shown
# T9 sequence: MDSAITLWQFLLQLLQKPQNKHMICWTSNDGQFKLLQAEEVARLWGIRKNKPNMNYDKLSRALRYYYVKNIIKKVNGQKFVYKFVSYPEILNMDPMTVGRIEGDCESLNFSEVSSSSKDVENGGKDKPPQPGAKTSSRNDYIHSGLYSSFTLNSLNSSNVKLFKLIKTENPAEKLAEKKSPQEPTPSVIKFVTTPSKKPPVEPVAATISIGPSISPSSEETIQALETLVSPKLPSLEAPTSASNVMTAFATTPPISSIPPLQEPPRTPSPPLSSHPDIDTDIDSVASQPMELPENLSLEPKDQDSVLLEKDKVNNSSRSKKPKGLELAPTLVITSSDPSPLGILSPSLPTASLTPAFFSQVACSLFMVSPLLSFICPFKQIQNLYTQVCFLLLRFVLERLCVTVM
# Method in brief: as §1
# ETV2 = molecular target: T10, ETV2 (Homo sapiens, UniProt O00321 1-342); conditions: protein: recombinant; tags: N-terminal GST; dsDNA, one strand shown
# T10 sequence: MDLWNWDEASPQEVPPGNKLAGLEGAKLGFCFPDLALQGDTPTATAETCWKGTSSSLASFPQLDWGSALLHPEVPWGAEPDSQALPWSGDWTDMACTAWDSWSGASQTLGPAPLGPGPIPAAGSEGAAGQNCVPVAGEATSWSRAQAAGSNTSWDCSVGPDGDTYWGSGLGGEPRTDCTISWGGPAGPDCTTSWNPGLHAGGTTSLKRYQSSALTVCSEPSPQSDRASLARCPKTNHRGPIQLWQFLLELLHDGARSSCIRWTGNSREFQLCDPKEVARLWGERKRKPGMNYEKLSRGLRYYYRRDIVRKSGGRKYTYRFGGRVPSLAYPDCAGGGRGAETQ
# Method in brief: as §1
# ELF3 = molecular target: T11, ELF3 (Homo sapiens, UniProt P78545 1-371); conditions: protein: recombinant; tags: N-terminal GST; dsDNA, one strand shown
# T11 sequence: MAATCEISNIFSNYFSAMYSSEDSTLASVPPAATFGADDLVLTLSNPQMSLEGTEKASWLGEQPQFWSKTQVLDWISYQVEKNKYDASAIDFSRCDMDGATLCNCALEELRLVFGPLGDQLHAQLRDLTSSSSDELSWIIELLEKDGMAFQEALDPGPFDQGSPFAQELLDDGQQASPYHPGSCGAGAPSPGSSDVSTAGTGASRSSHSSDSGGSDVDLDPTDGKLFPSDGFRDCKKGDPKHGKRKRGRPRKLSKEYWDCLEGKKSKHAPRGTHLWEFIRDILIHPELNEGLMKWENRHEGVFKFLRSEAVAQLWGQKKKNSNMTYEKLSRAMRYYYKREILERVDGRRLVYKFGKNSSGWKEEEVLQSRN
# Method in brief: as §1
# CRX = CRX (Homo sapiens, UniProt O43186 1-299); conditions: protein: recombinant; tags: N-terminal GST; dsDNA, one strand shown
# Chain of CRX (O43186 whole entry): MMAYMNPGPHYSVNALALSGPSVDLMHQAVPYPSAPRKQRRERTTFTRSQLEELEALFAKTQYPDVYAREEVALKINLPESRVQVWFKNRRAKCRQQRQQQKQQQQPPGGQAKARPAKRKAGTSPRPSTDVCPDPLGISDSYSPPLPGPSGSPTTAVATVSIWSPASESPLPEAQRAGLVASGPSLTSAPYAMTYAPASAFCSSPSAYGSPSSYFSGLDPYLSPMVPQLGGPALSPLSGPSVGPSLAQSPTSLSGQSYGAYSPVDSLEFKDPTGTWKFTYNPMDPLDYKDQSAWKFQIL
# Method in brief: as §1
# ETV1 = ETV1 (Homo sapiens, UniProt P50549 1-477); conditions: protein: recombinant; tags: N-terminal GST; dsDNA, one strand shown
# Chain of ETV1 (P50549 whole entry): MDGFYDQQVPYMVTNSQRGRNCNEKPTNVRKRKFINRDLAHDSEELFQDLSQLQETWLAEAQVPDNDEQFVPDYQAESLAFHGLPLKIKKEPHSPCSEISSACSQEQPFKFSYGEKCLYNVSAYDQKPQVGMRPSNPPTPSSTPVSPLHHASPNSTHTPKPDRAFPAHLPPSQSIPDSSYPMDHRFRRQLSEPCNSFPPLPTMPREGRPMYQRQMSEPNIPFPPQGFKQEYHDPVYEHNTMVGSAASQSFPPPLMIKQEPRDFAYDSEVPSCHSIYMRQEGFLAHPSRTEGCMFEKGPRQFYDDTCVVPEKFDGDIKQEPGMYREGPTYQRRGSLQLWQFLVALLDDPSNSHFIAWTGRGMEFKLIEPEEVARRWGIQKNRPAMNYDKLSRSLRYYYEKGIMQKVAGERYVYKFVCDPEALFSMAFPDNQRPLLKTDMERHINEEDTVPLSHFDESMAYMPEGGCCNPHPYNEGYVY
# Method in brief: as §1
sequence,measurement,setting,value
TCCTAT,binding signal,FLI1,"1.62 fold enrichment (6-mer frequency, TF over GST control)"
same,binding signal,ELK1,"1.56 fold enrichment (6-mer frequency, TF over GST control)"
same,binding signal,GABPA,"1.58 fold enrichment (6-mer frequency, TF over GST control)"
same,binding signal,ERG,"1.45 fold enrichment (6-mer frequency, TF over GST control)"
same,binding signal,ELF1,"1.46 fold enrichment (6-mer frequency, TF over GST control)"
same,binding signal,EHF,"1.5 fold enrichment (6-mer frequency, TF over GST control)"
same,binding signal,SPI1,"1.44 fold enrichment (6-mer frequency, TF over GST control)"
same,binding signal,SPIB,"1.6 fold enrichment (6-mer frequency, TF over GST control)"
same,binding signal,ELK3,"1.47 fold enrichment (6-mer frequency, TF over GST control)"
same,binding signal,FEV,"1.41 fold enrichment (6-mer frequency, TF over GST control)"
same,binding signal,ETV5,"1.47 fold enrichment (6-mer frequency, TF over GST control)"
same,binding signal,HSF1,"1.41 fold enrichment (6-mer frequency, TF over GST control)"
same,binding signal,SPIC,"1.68 fold enrichment (6-mer frequency, TF over GST control)"
same,binding signal,ELF4,"1.46 fold enrichment (6-mer frequency, TF over GST control)"
same,binding signal,ELK4,"1.49 fold enrichment (6-mer frequency, TF over GST control)"
same,binding signal,ETV2,"1.56 fold enrichment (6-mer frequency, TF over GST control)"
same,binding signal,ELF3,"1.74 fold enrichment (6-mer frequency, TF over GST control)"
same,binding signal,CRX,"1.68 fold enrichment (6-mer frequency, TF over GST control)"
same,binding signal,ETV1,"1.57 fold enrichment (6-mer frequency, TF over GST control)"
